In PubChem BioAssay (NCATS) one finds Potency data, which are given here for 19 molecules.

Records with an inconclusive call do not appear. Active and inactive are the calls of the source. The call rests on the fitted dose curve; in most records, active means well fitted curve in the direction sought with a large enough effect; inconclusive means small, poorly fitted or top-dose-only effect, or another doubt; inactive means no such curve, though single readings can be large; an effect the other way counts as inactive or inconclusive.

The target in experiment [1] is Rap guanine nucleotide exchange factor 3 (Homo sapiens) (UniProt O95398). In words: Confirmatory qHTS for antagonist of cAMP-regulated guanine nucleotide exchange factor 3 (EPAC1) (AID 1645880). Further: nearly all actives have a fitted effect of over 55% in size. Further: potency means the concentration at half of the fitted maximal effect. Particulars: EPAC1 Rap1B-BODIPY-GDP exchange, fluorescence; series mostly up to 115 µM. In short, it runs like this: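 Released BODIPY-GDP fluoresces less than Rap1-bound BODIPY-GDP; the signal is followed at 480/540 nm at 5-min intervals over 30 min, after 5 min at room temperature. Reactions contain 100 nM EPAC1, 250 nM RAP1B-BODIPY-GDP and 50 uM GDP; results are normalized to ATA and DMSO.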
Chain of Rap guanine nucleotide exchange factor 3 (Homo sapiens) (O95398 whole entry, looked up): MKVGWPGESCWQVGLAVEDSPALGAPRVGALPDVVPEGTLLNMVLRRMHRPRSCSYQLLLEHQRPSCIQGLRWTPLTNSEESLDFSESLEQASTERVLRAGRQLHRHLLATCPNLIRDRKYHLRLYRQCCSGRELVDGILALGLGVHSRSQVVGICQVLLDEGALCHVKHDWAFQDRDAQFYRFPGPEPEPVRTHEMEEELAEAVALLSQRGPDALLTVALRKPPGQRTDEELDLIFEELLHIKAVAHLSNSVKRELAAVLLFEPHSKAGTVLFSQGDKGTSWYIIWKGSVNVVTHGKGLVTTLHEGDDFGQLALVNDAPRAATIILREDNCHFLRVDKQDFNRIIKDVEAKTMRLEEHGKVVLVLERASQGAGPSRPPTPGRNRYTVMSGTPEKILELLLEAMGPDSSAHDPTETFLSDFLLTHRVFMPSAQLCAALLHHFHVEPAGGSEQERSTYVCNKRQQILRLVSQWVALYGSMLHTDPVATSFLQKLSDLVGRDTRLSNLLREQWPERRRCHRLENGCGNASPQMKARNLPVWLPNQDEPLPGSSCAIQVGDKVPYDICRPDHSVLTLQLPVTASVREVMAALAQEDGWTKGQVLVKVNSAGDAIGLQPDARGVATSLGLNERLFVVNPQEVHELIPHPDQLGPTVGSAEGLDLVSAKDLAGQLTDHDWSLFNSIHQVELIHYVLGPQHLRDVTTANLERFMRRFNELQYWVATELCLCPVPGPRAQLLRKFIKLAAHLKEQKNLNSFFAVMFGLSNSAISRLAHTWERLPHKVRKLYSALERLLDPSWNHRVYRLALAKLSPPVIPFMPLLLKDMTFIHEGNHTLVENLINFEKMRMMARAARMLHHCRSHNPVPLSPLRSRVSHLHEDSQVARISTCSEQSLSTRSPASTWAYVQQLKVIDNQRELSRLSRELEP
For orientation: In qHTS, concentration-response curves come from the screen itself.

Experiment [2] has the same target. Put plainly: Confirmatory qHTS for agonist of cAMP-regulated guanine nucleotide exchange factor 3 (EPAC1) (AID 1645881).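 Further: EPAC1 catalysed release of BODIPY-GDP from Rap1B seen as fluorescence loss; nearly all actives have a fitted effect of over 75% in size.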 Particulars: EPAC1 Rap1B BODIPY-GDP exchange fluorescence; series mostly up to 154 µM.
The target of experiment [3] is Rap guanine nucleotide exchange factor 4 (Homo sapiens) (UniProt Q8WZA2). In words: Confirmatory qHTS for agonist of cAMP-regulated guanine nucleotide exchange factor 4 (EPAC2) (AID 1645884). Further: nearly all actives have a fitted effect of over 65% in size. Particulars: EPAC2 GEF activity, Rap1B-BODIPY-GDP fluorescence; series mostly up to 154 µM.
Chain of Rap guanine nucleotide exchange factor 4 (Homo sapiens) (Q8WZA2 whole entry, looked up): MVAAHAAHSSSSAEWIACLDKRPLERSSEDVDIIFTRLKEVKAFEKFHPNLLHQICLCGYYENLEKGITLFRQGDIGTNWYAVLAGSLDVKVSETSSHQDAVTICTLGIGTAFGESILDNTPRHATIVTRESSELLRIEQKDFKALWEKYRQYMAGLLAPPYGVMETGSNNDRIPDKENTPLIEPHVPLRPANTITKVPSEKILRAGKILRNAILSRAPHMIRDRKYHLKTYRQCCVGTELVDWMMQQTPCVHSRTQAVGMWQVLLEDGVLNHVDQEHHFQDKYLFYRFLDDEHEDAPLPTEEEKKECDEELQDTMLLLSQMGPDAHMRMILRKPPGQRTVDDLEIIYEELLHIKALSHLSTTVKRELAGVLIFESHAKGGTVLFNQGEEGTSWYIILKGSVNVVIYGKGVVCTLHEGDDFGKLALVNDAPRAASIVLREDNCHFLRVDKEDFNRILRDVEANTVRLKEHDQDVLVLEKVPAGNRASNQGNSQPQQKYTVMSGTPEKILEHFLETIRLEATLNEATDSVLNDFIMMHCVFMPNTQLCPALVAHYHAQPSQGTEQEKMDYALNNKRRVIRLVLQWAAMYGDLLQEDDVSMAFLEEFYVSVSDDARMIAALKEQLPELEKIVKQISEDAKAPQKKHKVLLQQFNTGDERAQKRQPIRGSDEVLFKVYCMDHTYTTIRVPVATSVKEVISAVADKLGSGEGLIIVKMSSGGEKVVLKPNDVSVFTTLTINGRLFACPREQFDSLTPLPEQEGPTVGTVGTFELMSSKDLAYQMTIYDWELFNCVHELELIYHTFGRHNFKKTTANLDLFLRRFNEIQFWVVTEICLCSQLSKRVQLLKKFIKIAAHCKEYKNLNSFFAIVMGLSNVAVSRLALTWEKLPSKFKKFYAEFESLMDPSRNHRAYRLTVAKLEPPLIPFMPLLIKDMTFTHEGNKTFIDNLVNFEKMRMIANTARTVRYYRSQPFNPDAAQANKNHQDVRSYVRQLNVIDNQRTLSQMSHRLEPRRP
Experiment [4] has the same target. In words: Confirmatory qHTS for antagonist of cAMP-regulated guanine nucleotide exchange factor 4 (EPAC2) (AID 1645885). Further: nearly all actives have a fitted effect of over 25% in size. Further: potency means the concentration at half of the fitted maximal effect. Particulars: EPAC2 Rap1B-BODIPY-GDP exchange fluorescence, biochemical; series mostly up to 12.7 µM.

Consider `Cc1cc(-c2cc(F)cc3c2OC(CNC(=O)CCn2cncn2)C3)ccc1F` (configuration not stated), for which the Potency result in experiment [1], in experiment [2], in experiment [3] and in experiment [4] was “inactive” in each case.
As for `COc1ccc(Cl)cc1NC(=O)CN(C)C(=O)c1cc2c(s1)CCC(C)C2` (configuration not stated), the Potency entry in experiment [1], in experiment [2], in experiment [3] and in experiment [4] was “inactive” each time.
For the molecule `CCCCOC(=O)Nc1ccc(S(=O)(=O)Nc2nccs2)cc1`, the Potency entry in experiment [1], in experiment [2] and in experiment [3] was “inactive” in each case.
As for `COc1cccc(-c2nc3cc(SC)ccc3cc2CN(C(=O)c2sccc2C)C2CC2)c1`, the Potency entry in experiment [1], in experiment [2] and in experiment [3] was “inactive” in each case. For the same molecule, the Potency in experiment [4] is 31.2 µM (active).
In the case of `CC(C)(C)[C@H]1CCC(=O)N([C@H](CN=[N+]=[N-])Cc2ccccc2)CC1`, the Potency result in experiment [1], in experiment [2] and in experiment [3] was “inactive” throughout.
In the case of `CN(CC(=O)O)c1ccc(/C=C/c2ccnc3ccccc23)cc1`, the Potency result in experiment [1], in experiment [2] and in experiment [3] was “inactive” in each case. For the same molecule, the Potency in experiment [4] is 55.5 µM (active).
Turning to `Cc1[nH]c2ccccc2c1/C=C/c1ccc2ccccc2n1`, the Potency result in experiment [1], in experiment [2] and in experiment [3] was “inactive” in each case.
Turning to `CC(=O)NC(c1ccc2ccccc2c1)c1ccc2cccnc2c1O` (configuration not stated), the Potency result in experiment [1], in experiment [2] and in experiment [3] was “inactive” in each case. The Potency in experiment [4] was 10.7 µM (active).
For the molecule `Cc1ccc(S(=O)(=O)N2[C@@H](CO)CO[C@H]2CC(=O)c2ccc(F)cc2)cc1`, the Potency result in experiment [1], in experiment [2], in experiment [3] and in experiment [4] was “inactive” each time.
For `CC[C@H]1c2[nH]c3ccc(C(C)C)cc3c2[C@@H]2CCN3C(=O)CCC[C@H]1[C@H]23`, the Potency result in experiment [1], in experiment [2], in experiment [3] and in experiment [4] was “inactive” throughout.
`COCCN(CCOC)c1nc(-c2ccccc2)nc2ccccc12`: the Potency entry in experiment [1], in experiment [2] and in experiment [3] was “inactive” each time.
For `CN(Cc1cccc2ncccc12)C(=O)c1cnn(-c2nccc(-c3ccccc3F)n2)c1C1CC1`, the Potency result in experiment [1], in experiment [2] and in experiment [3] was “inactive” each time. Moreover, the Potency in experiment [4] was 15.6 µM (active).
As to `Cc1cccc(C)c1Nc1c(-c2ccccc2F)nc2cccc(C)n12`, in experiment [1], the Potency was 75.7 µM (active). Moreover, the Potency entry in experiment [2], in experiment [3] and in experiment [4] was “inactive” throughout.
For `COc1ccc(CNC(=O)[C@@H]2CC=C[C@@H]3CCN(Cc4ccccc4)C(=O)[C@@H]32)cc1`, the Potency result in experiment [1], in experiment [2], in experiment [3] and in experiment [4] was “inactive” each time.
Regarding `CC(=O)Nc1ccc(SC[C@H](C)CN2CC[C@H](C(C)(C)C)CCC2=O)cc1`, the Potency entry in experiment [1], in experiment [2] and in experiment [3] was “inactive” in each case. Besides, in experiment [4], the Potency is 44.1 µM (active).
`CCOC(=O)[C@H](CCc1ccccc1)N[C@@H](C)C(=O)N1[C@@H](C(=O)O)C[C@@H]2CCC[C@@H]21`: the Potency entry in experiment [1], in experiment [2], in experiment [3] and in experiment [4] was “inactive” each time.
`COc1ccc(-c2[nH]c(-c3ccc(SC)cc3)nc2SCC(=O)Nc2nccs2)cc1`: the Potency in experiment [1] is 84.9 µM (active). The Potency entry in experiment [2], in experiment [3] and in experiment [4] was “inactive” in each case.
With `O=C1C[C@H]2C=CCc3cccc(c32)CN1Cc1ccc(Cl)cc1`, the Potency entry in experiment [1], in experiment [2] and in experiment [3] was “inactive” each time. Further, the Potency in experiment [4] was 44.1 µM (active).
For the molecule `CC(C)OP(=O)(c1ccc(N(C)C)cc1)C(Nc1ccccc1)c1ccccc1` (configuration not stated), the Potency result in experiment [1], in experiment [2], in experiment [3] and in experiment [4] was “inactive” each time.
